Test systems include NCI-H23 lung; NCI-H226 lung; NCI-H322M lung; HOP-62 NSCLC; NCI-H460 lung; HOP-92 NSCLC; NCI-H522 lung; A549/ATCC NSCLC; 786-0 renal; COLO 205 colon.
Common to all, as to test: NCI-60 one-dose screen, 48 h (100 = growth as untreated, 0 = no growth, -100 = all killed)
Holding throughout (settings): 10 µM unless noted

This is part of a sample that, as a whole, favours compounds with a hit. Of some 83,000 tested, about 20% had one in any assay.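 Each cell line was grown in a 96-well plate and treated with one concentration of compound for 48 hours. Values below 10 were considered active.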 A number with no mark means an inactive call. The source made the active and inactive calls.

Regarding `Cc1cc(C)c(S(=O)(=O)N2CCN(c3cc4c(cc3F)c(=O)c(C(=O)O)cn4C3CC3)CC2)c(C)c1`, the growth in the assay on NCI-H23 lung was 57.4%; with NCI-H226 lung it was 71.8%; in the assay with NCI-H322M lung, 74.7%; in the assay on HOP-62 NSCLC, 57.3%; with NCI-H460 lung it was 39.5%; with HOP-92 NSCLC it was 46.9%. Moreover, the growth in the assay on NCI-H522 lung was 67.3%; in the assay with A549/ATCC NSCLC, 20.3%; with 786-0 renal it was 75.6%; in the assay with COLO 205 colon, 57.6%.

Take `COc1ccc(/C(=N/O)c2cc(F)c(F)c(OC)c2F)cc1O`: the growth in the assay on NCI-H23 lung is 39.2%; with NCI-H226 lung, 85.7%; in the assay on NCI-H322M lung, 46%; in the assay with HOP-62 NSCLC, 21.5%; in the assay with NCI-H460 lung it was 9.72% (active); in the assay on HOP-92 NSCLC, 50.8%. For the same compound, the growth with NCI-H522 lung was -56.7% (active); with A549/ATCC NSCLC, 42%; in the assay on 786-0 renal it was 45%; in the assay on COLO 205 colon, 62.1%.

As for `COC(=O)[C@H]1[C@H](OC)[C@@H](OC(=O)/C=C/c2ccncc2)CC2CN3CCc4c([nH]c5cc(OC)ccc45)[C@@H]3C[C@@H]21` (stereo not given in full), the growth is 97% in the assay on NCI-H23 lung; 73.7% in the assay on NCI-H226 lung; 78.4% in the assay on NCI-H322M lung; 78.5% in the assay with HOP-62 NSCLC; 92.5% in the assay with NCI-H460 lung; 1.2% (active) with HOP-92 NSCLC. In addition, the growth in the assay on NCI-H522 lung is 72%; with A549/ATCC NSCLC it was 82.9%; with 786-0 renal it was 83.5%; in the assay with COLO 205 colon, 79.2%.

For the compound `C=C1C(=O)O[C@H]2[C@H]1CC/C(COC(=O)NCCc1cccc(OC)c1)=C\CC[C@@]1(C)O[C@@H]21`, the growth in the assay with NCI-H23 lung is 75.1%; with NCI-H226 lung it was 41.3%; in the assay on NCI-H322M lung, 91.7%; in the assay on HOP-62 NSCLC, 66.6%; in the assay with NCI-H460 lung, 74.5%; in the assay on HOP-92 NSCLC, 44%. Besides, the growth with NCI-H522 lung was -30.8% (active); in the assay on A549/ATCC NSCLC, 79.2%; in the assay on 786-0 renal it was 5.24% (active); in the assay on COLO 205 colon, -35.3% (active).

For `O=C(Nc1ccc(Br)c(Cl)c1)c1cc(F)ccc1O`, the growth with NCI-H23 lung was -9.2% (active); in the assay with NCI-H226 lung, -23.8% (active); in the assay on NCI-H322M lung, 9.4% (active); in the assay with HOP-62 NSCLC, 0.0415% (active); in the assay on NCI-H460 lung, 3.85% (active); in the assay with HOP-92 NSCLC, -14.4% (active). Besides, the growth in the assay with NCI-H522 lung is 0.474% (active); in the assay with A549/ATCC NSCLC it was 8.88% (active); in the assay on 786-0 renal, 7.91% (active); in the assay on COLO 205 colon, 41.5%.

As for `Cc1nc(Nc2cccnc2)sc1C(=O)/C=C/c1ccc(F)cc1`, the growth was 82.3% with NCI-H23 lung; 55.7% in the assay on NCI-H226 lung; 47.9% in the assay on NCI-H322M lung; 30.4% in the assay with HOP-62 NSCLC; 59.8% with NCI-H460 lung; 88.6% with HOP-92 NSCLC. Further, the growth in the assay on NCI-H522 lung is 52%; with A549/ATCC NSCLC, 25.2%; with 786-0 renal, 13.8%; in the assay with COLO 205 colon, 56.4%.

Consider `CCCCCCCCCN1C(=O)/C(=c2\sc3n(c2=O)C2C(NN=3)N(CC)C(=O)N2CC)c2ccccc21` (stereo not given), for which the growth is 10.1% with NCI-H23 lung; 89.6% in the assay with NCI-H226 lung; 77% in the assay on NCI-H322M lung; 45.1% in the assay on HOP-62 NSCLC; 46.1% in the assay with NCI-H460 lung; 44.5% in the assay with HOP-92 NSCLC. Also, the growth with NCI-H522 lung was 26.8%; in the assay on A549/ATCC NSCLC it was 56%; in the assay with 786-0 renal, 78.4%; with COLO 205 colon, 93.3%.

Regarding `O=C1Nc2cc(Cl)ccc2Oc2cc(Oc3ccccc3)ccc21`, the growth in the assay on NCI-H23 lung was 54.8%; with NCI-H226 lung, 72.3%; in the assay with NCI-H322M lung it was 76.2%; in the assay with HOP-62 NSCLC it was 64.1%; with NCI-H460 lung it was 25.1%; with HOP-92 NSCLC, 115%. For the same compound, the growth with NCI-H522 lung is 45.1%; in the assay with A549/ATCC NSCLC, 62.2%; in the assay on 786-0 renal, 74.3%; in the assay with COLO 205 colon it was 45.2%.

On to `CCOC(=O)C1=C(CSC(=S)N(C2CCCCC2)C2CCCCC2)N(C)C(=O)NC1c1ccccc1` (stereo not given), for which the growth in the assay on NCI-H23 lung was 76.5%; with NCI-H226 lung it was 58.8%; in the assay on NCI-H322M lung, 91.9%; with HOP-62 NSCLC it was 63.1%; with NCI-H460 lung it was 12.7%; in the assay with HOP-92 NSCLC, 69%. The growth in the assay on NCI-H522 lung was 58.1%; in the assay with A549/ATCC NSCLC, 47.2%; with 786-0 renal, 48.6%; in the assay with COLO 205 colon, 60.6%.

On to `CCN(CC)CCSc1c2ccc(Cl)cc2nc2ccc(OC)cc12`, for which the growth in the assay with NCI-H23 lung is 87.1%; with NCI-H226 lung it was 100%; with NCI-H322M lung, 105%; in the assay with HOP-62 NSCLC it was 75.9%; in the assay with NCI-H460 lung, 102%; in the assay on HOP-92 NSCLC, 82.3%. Further, the growth is -24.9% (active) with NCI-H522 lung, 74% in the assay with A549/ATCC NSCLC, 67.6% in the assay on 786-0 renal and 26.8% in the assay on COLO 205 colon.

`CSc1ccccc1C#C/C=C\C#Cc1ccccc1N1CCCC1=O`: the growth in the assay on NCI-H23 lung is 53.4%; in the assay with NCI-H226 lung, 62.5%; in the assay on NCI-H322M lung it was 91.5%; in the assay with HOP-62 NSCLC, 60.2%; in the assay on NCI-H460 lung, 24.7%; with HOP-92 NSCLC, 40.7%. Further, the growth with NCI-H522 lung is 70.5%; in the assay on A549/ATCC NSCLC, 63.2%; in the assay with 786-0 renal, 71.1%; in the assay on COLO 205 colon it was 65.2%.

`C=CCc1cc(Cl)cc2c(OC(C)=O)c(C(C)=O)c(-c3ccccc3)nc12`: the growth in the assay with NCI-H23 lung is 91.8%; in the assay with NCI-H226 lung, 103%; with NCI-H322M lung it was 106%; with HOP-62 NSCLC, 89.2%; in the assay with NCI-H460 lung, 106%; in the assay with HOP-92 NSCLC, 105%. The growth in the assay on NCI-H522 lung is 96.4%; in the assay on A549/ATCC NSCLC, 102%; in the assay with 786-0 renal, 107%; in the assay with COLO 205 colon, 108%.

Turning to `O=C(CNc1ccc(Cl)cc1)Nc1ccc(-c2nc3ccccc3s2)cc1`, the growth was 39.1% with NCI-H23 lung; 58.1% in the assay with NCI-H226 lung; 80.3% in the assay with NCI-H322M lung; 116% in the assay on HOP-62 NSCLC; 87.1% in the assay with NCI-H460 lung; 97.8% with HOP-92 NSCLC. The growth with NCI-H522 lung is -94.5% (active); with A549/ATCC NSCLC, 89%; in the assay on 786-0 renal it was 27%; with COLO 205 colon, 47%.

Source of the values: PubChem BioAssay (NCI).
